From PubChem BioAssay (NCI)
This is part of a sample that, as a whole, favours compounds with a hit. Of some 79,000 tested, about 15% had one in any assay. Active and inactive are the calls of the source. Rule as the data show it: active = growth inhibition above about 70%; inactive = the rest.

Tests used:
[1] = NCI Yeast Anticancer Drug Screen. Data for the wt1 strain (AID 149);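 also: 0% = growth of vehicle-treated wt1 cultures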; details: S. cerevisiae wt1 strain (SPY 50644) growth inhibition, stronger effect = higher value
Method in brief: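 Vehicle-normalised growth inhibition; strain wt1; compound exposure.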

[2] = NCI Yeast Anticancer Drug Screen. Data for the rad50EPP+ strain (AID 151);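 also: 0% = growth of vehicle-treated control cultures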; details: S. cerevisiae rad50 mutant strain, stronger effect = higher value
Method in brief: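 Strain rad50EPP+; compound exposure; % growth inhibition vs vehicle.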

[3] = NCI Yeast Anticancer Drug Screen. Data for the rad50 strain (AID 155);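 also: 0% = growth of vehicle-only cultures of the same strain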; details: S. cerevisiae rad50 strain growth inhibition, stronger effect = higher value
Method in brief: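 A DNA repair-deficient yeast mutant serves as the test organism; compound-induced growth inhibition is calculated against vehicle-treated cells.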

[4] = NCI Yeast Anticancer Drug Screen. Data for the mec2-1 strain (AID 157); details: S. cerevisiae mec2-1 strain, stronger effect = higher value
Method in brief: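 Cells of the genetically defined mec2-1 yeast strain are incubated with test compound. Inhibition of growth is calculated against vehicle-treated controls.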

[5] = NCI Yeast Anticancer Drug Screen. Data for the rad14 strain (AID 159);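 also: 0% = growth of vehicle-treated control cultures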; details: S. cerevisiae rad14 strain growth inhibition, stronger effect = higher value
Method in brief: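 Vehicle-treated cultures served as the baseline for growth inhibition of a DNA repair-mutant yeast strain exposed to each compound.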

[6] = NCI Yeast Anticancer Drug Screen. Data for the sgs1 mgt1 strain (AID 161);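 also: 0% = growth of cultures given vehicle only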; details: S. cerevisiae sgs1 mgt1 strain, stronger effect = higher value
Method in brief: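 Mutant yeast exposed to compound; growth scored against vehicle-only wells.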

[7] = NCI Yeast Anticancer Drug Screen. Data for the CLN2oe strain (AID 163);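 also: 0% = growth of vehicle-only control cultures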; details: S. cerevisiae CLN2oe strain, stronger effect = higher value
Method in brief: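 Strain altered in cell-cycle control, incubated with compound; growth compared to solvent-treated controls.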

[8] = NCI Yeast Anticancer Drug Screen. Data for the cln2 rad14 strain (AID 165);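 also: 0% = growth equal to vehicle treated cultures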; details: S. cerevisiae cln2 rad14 strain, stronger effect = higher value
Method in brief: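 The screen exposed genetically defined yeast (cln2 rad14) to test compounds and scored growth inhibition relative to vehicle-treated controls.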

[9] = NCI Yeast Anticancer Drug Screen. Data for the bub3 strain (AID 167); details: S. cerevisiae bub3 mutant strain, stronger effect = higher value
Method in brief: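 Inhibition values come from growth of compound-treated mutant yeast normalised to vehicle-treated controls.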

[10] = NCI Yeast Anticancer Drug Screen. Data for the wt2 strain (AID 169);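 also: 0% = growth of vehicle-treated yeast cultures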; details: S. cerevisiae wt2 strain growth inhibition, stronger effect = higher value
Method in brief: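 Steps: yeast strain treated with compound; growth recorded; inhibition calculated relative to cultures given vehicle alone.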

[11] = NCI Yeast Anticancer Drug Screen. Data for the mlh1 strain (AID 171);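 also: 0% = growth of vehicle-treated control cultures of the same strain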; details: S. cerevisiae mlh1 strain growth inhibition, stronger effect = higher value
Method in brief: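 Yeast screen: mutant strain plus compound, growth scored against vehicle control wells.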

[12] = NCI Yeast Anticancer Drug Screen. Data for the sgs1 strain (AID 173);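 also: 0% = growth of vehicle-only control cultures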; details: S. cerevisiae sgs1 mutant, stronger effect = higher value
Method in brief: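 Inhibition of yeast growth served as the measure. The mutant strain was treated with each compound, and growth was normalised to cultures receiving vehicle alone.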

[13] = NCI Yeast Anticancer Drug Screen. Data for the mlh1 rad18 strain (AID 175); details: S. cerevisiae mlh1 rad18 strain growth inhibition, stronger effect = higher value
Method in brief: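 Compound-treated yeast growth, normalised to vehicle controls. Strain bears defined DNA repair mutations.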

[14] = NCI Yeast Anticancer Drug Screen. Data for the rad18 strain (AID 177); details: S. cerevisiae rad18 mutant growth inhibition, stronger effect = higher value
Method in brief: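 Inhibition values reflect reduced yeast growth compared with vehicle-treated controls, using a strain engineered with a DNA damage repair defect.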

[15] = at 5.0 µM (retest, dose inferred, filed as 0.5)
[16] = at 50.0 µM (retest, dose inferred, filed as 5.0)

Measured: growth inhibition

CNCC(O)c1ccc(O)c(O)c1.[Pt].c1ccc([PH+](c2ccccc2)c2ccccc2)cc1.c1ccc([PH+](c2ccccc2)c2ccccc2)cc1
inactive: [1]; at 1.2 µM -1% | [1]; at 3.7 µM -2% | [1]; at 11.0 µM -2% | [1]; at 33.0 µM 8% | [1]; at 100.0 µM 53% | [2]; at 1.2 µM 2% | [2]; at 3.7 µM -3% | [2]; at 11.0 µM -21% | [2]; at 33.0 µM 11% | [3]; at 1.2 µM -1% | [3]; at 3.7 µM -3% | [3]; [15] -8% | [3]; at 11.0 µM -1% | [4]; at 1.2 µM 3% | [4]; at 3.7 µM 6% | [4]; [15] -8% | [4]; at 11.0 µM 4% | [4]; at 33.0 µM 65% | [5]; at 1.2 µM -1% | [5]; at 3.7 µM -3% | [5]; at 11.0 µM 4% | [6]; [15] -2% | [6]; [16] -7% | [7]; at 1.2 µM 0% | [7]; at 3.7 µM -8% | [7]; at 11.0 µM 3% | [8]; [15] 17% | [9]; at 1.2 µM 0% | [9]; at 3.7 µM 1% | [9]; [15] -18% | [9]; at 11.0 µM -3% | [10]; at 1.2 µM -2% | [10]; at 3.7 µM -2% | [10]; at 11.0 µM 8% | [11]; at 1.2 µM -3% | [11]; at 3.7 µM -1% | [11]; at 11.0 µM 8% | [12]; at 1.2 µM 2% | [12]; at 3.7 µM 4% | [12]; at 11.0 µM 15% | [13]; [15] 13%
active: [2]; at 100.0 µM 93% | [3]; at 33.0 µM 96% | [3]; [16] 99% | [3]; at 50.0 µM 99% | [3]; at 100.0 µM 96% | [4]; [16] 99% | [4]; at 50.0 µM 98.8% | [4]; at 100.0 µM 97% | [5]; at 33.0 µM 98% | [5]; at 100.0 µM 96% | [6]; at 50.0 µM 99.1% | [7]; at 33.0 µM 93% | [7]; at 100.0 µM 96% | [8]; [16] 99% | [8]; at 50.0 µM 98.8% | [9]; at 33.0 µM 75% | [9]; [16] 99% | [9]; at 50.0 µM 98.8% | [9]; at 100.0 µM 96% | [10]; at 33.0 µM 98% | [10]; at 100.0 µM 98% | [11]; at 33.0 µM 91% | [11]; at 100.0 µM 97% | [12]; at 33.0 µM 86% | [12]; at 100.0 µM 97% | [13]; [16] 99% | [13]; at 50.0 µM 99%

CSC(=Nc1ccccc1)N(c1ccccc1)c1nc(=[N+](C)C)ss1
inactive: [1]; at 1.2 µM -2% | [1]; at 3.7 µM 7% | [1]; at 11.0 µM 54% | [2]; at 1.2 µM -1% | [2]; at 3.7 µM -5% | [2]; at 11.0 µM 23% | [3]; at 1.2 µM 3% | [3]; at 3.7 µM 13% | [3]; [15] 56% | [4]; at 1.2 µM 2% | [4]; at 3.7 µM 9% | [4]; [15] 26% | [5]; at 1.2 µM -5% | [5]; at 3.7 µM 7% | [6]; [15] 58% | [7]; at 1.2 µM -12% | [7]; at 3.7 µM -11% | [7]; at 11.0 µM 14% | [8]; [15] -1% | [9]; at 1.2 µM 1% | [9]; at 3.7 µM 22% | [9]; [15] 37% | [10]; at 1.2 µM 0% | [10]; at 3.7 µM 17% | [11]; at 1.2 µM -1% | [11]; at 3.7 µM 10% | [12]; at 1.2 µM 3% | [12]; at 3.7 µM 24% | [13]; [15] 44% | [14]; at 1.2 µM 4% | [14]; at 3.7 µM 34%
active: [1]; at 33.0 µM 93% | [1]; at 100.0 µM 98% | [2]; at 33.0 µM 87% | [2]; at 100.0 µM 97% | [3]; at 11.0 µM 93% | [3]; at 33.0 µM 98% | [3]; [16] 99% | [3]; at 50.0 µM 98.4% | [3]; at 100.0 µM 99% | [4]; at 11.0 µM 80% | [4]; at 33.0 µM 97% | [4]; [16] 99% | [4]; at 50.0 µM 99.3% | [4]; at 100.0 µM 99% | [5]; at 11.0 µM 92% | [5]; at 33.0 µM 99% | [5]; at 100.0 µM 99% | [6]; [16] 99% | [6]; at 50.0 µM 98.6% | [7]; at 33.0 µM 80% | [7]; at 100.0 µM 98% | [8]; [16] 98% | [8]; at 50.0 µM 93.4% | [9]; at 11.0 µM 85% | [9]; at 33.0 µM 93% | [9]; [16] 98% | [9]; at 50.0 µM 98.5% | [9]; at 100.0 µM 99% | [10]; at 11.0 µM 87% | [10]; at 33.0 µM 97% | [10]; at 100.0 µM 99% | [11]; at 11.0 µM 88% | [11]; at 33.0 µM 99% | [11]; at 100.0 µM 99% | [12]; at 11.0 µM 91% | [12]; at 33.0 µM 98% | [12]; at 100.0 µM 99% | [13]; [16] 98% | [13]; at 50.0 µM 98.6% | [14]; at 11.0 µM 93% | [14]; at 33.0 µM 98% | [14]; at 100.0 µM 98%
